Bioassay records as filed in PubChem.
Only some compounds are listed: those with a hit (about 7% of all), similar ones and a draw of the others.
GCN5L2 inh – qHTS Assay for Inhibitors of GCN5L2; Potency, µM (highest dose often 58.9 µM), for inactives: at the highest dose activity change, negative = inhibition, usual class: inhibitors; AID 504327, 2011; GCN5L2 HAT assay, ThioGlo1 CoA-SH fluorescence; 390,000 compounds, 0.21% hits; Histone acetyltransferase KAT2A (Homo sapiens), Q92830; further: potency means the concentration at half of the fitted maximal effect; on the % scale 0 is the no-effect control and ±100 the full control effect
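Enzyme at 20nM final was mixed with library compounds for 15 min at room temperature. Peptide H3(1-25) at 75uM, acetyl-CoA at 70uM and ThioGlo1 at 50uM were then added. Plates were read immediately and after 20 min (Ex340nm/Em540nm).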
HP1b chromo inh – HTS for Inhibitors of HP1-beta Chromodomain Interactions with Methylated Histone Tails. Chromobox protein homolog 1 (Homo sapiens), P83916. AlphaScreen HP1-beta / biotin-H3K9me3 peptide binding. Potency, µM (highest dose often 114 µM), inactives show at the highest dose activity change, negative = inhibition, most hits filed as inhibitors. 390,000 compounds, 0.56% hits. AID 540317, 2011; further: potency means the concentration at half of the fitted maximal effect; nearly all actives have a fitted effect of over 70% in size
Target sequence (P83916 whole entry, looked up): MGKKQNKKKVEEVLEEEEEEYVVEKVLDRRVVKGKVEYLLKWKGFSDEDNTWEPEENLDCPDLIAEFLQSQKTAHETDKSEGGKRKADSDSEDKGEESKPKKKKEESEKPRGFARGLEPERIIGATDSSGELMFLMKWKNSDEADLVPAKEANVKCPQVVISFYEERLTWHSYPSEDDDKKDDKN
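AlphaScreen: HP1-beta (50 nM) preformed 30 min with biotin-H3(1-18)K9me3 peptide (50 nM) in PBS pH 7.4, 0.01% Tween-20. Compound added for 30 min at RT, then streptavidin donor/nickel chelate acceptor beads (10 ug/mL) for 30 min.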
BAZ2B inh – qHTS Assay for Inhibitors of BAZ2B. AlphaScreen BAZ2B-H3K14Ac peptide displacement. Potency, µM (doses to about 114 µM), inactives show at the highest dose activity change, negative = inhibition, actives largely listed as inhibitors. 360,000 compounds, 4.4% hits. AID 504333, 2011; further: potency means the concentration at half of the fitted maximal effect; on the % scale 0 is the no-effect control and ±100 the full control effect; nearly all actives have a fitted effect of over 60% in size
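AlphaScreen displacement: compounds (up to 110uM) incubated 30 min at room temperature with a preformed 50 nM BAZ2B/50 nM biotinylated H3K14Ac peptide complex in PBS pH 7.4 with Tween-20. Donor and acceptor beads at 10 ug/mL final added, 20 min light-protected before reading.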
JMJD2A Tudor – qHTS Assay for Inhibitors of JMJD2A-Tudor Domain | 390,000 compounds, 4.4% hits | AlphaScreen JMJD2A-Tudor / H3K4me3 peptide binding | Potency, µM (highest dose often 114 µM), without a hit: at the top dose activity change, negative = inhibition, hits mostly inhibitors | AID 504339, 2011; further: potency means the concentration at half of the fitted maximal effect; on the % scale 0 is the no-effect control and ±100 the full control effect; nearly all actives have a fitted effect of over 50% in size
PLK1 PBD block – qHTS for Inhibitors of PLK1-PDB (polo-like kinase 1 - polo-box domain): Primary Screen; 360,000 compounds, 2.8% hits; AID 720504, 2013; Potency, µM, inactives show max response, negative = inhibition, actives largely listed as inhibitors; Plk1 PBD binding of FITC phosphopeptide, fluorescence polarization; Serine/threonine-protein kinase PLK1 (Homo sapiens), P53350; further: potency means the concentration at half of the fitted maximal effect; series mostly up to about 57 µM; on the % scale 0 is the no-effect control and ±100 the full control effect; nearly all actives have a fitted effect of over 65% in size
PI5P4K alpha inh – qHTS for Inhibitors of phosphatidylinositol 5-phosphate 4-kinase (PI5P4K) | PI5P4Kalpha enzyme, ADP-Glo luminescence, 60 min; hits give low values | max response, % | 330,000 compounds, 1.2% hits; active means max response of -50% or lower; inconclusive means between -30% and -50%; inactive means -30% or higher; further: value at the top dose of about 77 µM; on the % scale 0 is the no-effect control and ±100 the full control effect
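Reactions run in 0.038 M HEPES pH 7.4, 0.28 mM EGTA, 0.1% CHAPS and 5% DMSO, with PI5P4Kalpha, substrate, compound and 5 microM ATP final, one hour at room temperature. Readout is ADP-Glo luminescence.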
* hit, by the source's call; ? = inconclusive; · = not tested or not shown; [ ] = dose if it differs, or a comment. Unless noted, the call rests on the fitted dose curve; in most records, active means well fitted curve in the direction sought with a large enough effect; inconclusive means small, poorly fitted or top-dose-only effect, or another doubt; inactive means no such curve, though single readings can be large; an effect the other way counts as inactive or inconclusive.

SMILES	GCN5L2 inh	HP1b chromo inh	BAZ2B inh	JMJD2A Tudor	PLK1 PBD block	PI5P4K alpha inh
Cn1c(COc2ccccc2)nnc1SCC(=O)Nc1nnc(C2CC2)s1	·	-22%[57 µM]	·	?	30µM*	-13
COCCCNC(=O)CCCN1C(=O)CCn2nc(-c3cccn3C)cc21	-2%	13%[57 µM]	-29%	-20%	·	·
O=C(O)c1cc(=O)c2c(Cl)cc(Cl)cc2[nH]1	-10%	4%	·	50µM*	-3%	-59*
CCOc1ccccc1/C=N/n1nnnc1N	-22%	12%	4%	-3%	-11%	1
Cc1ccc(C)c(-n2c(-c3ccco3)n[nH]c2=S)c1	·	-23%	·	8.9µM*	-27%	-12
C=CCn1c(CSc2nnc(-c3ccccc3)n2C)n[nH]c1=S	-11%	41%	-3%	10µM*	-5%	0
COc1ccc(N=C2C(=O)Nc3ccc(C)c(Br)c32)cc1	-4%	?	6.3µM*	?	-17%	13
Cc1sc2ncnc(SCC(=O)N3CCCC3)c2c1C	-20%	33%	3%	-6%	-5%	-3
CN(C)c1ccc(/C=N\Nc2ccccn2)cc1	-7%	?	25µM*	?	-3%	-1
COc1ccc(C(=O)CN2CCN(CCN3C(=O)c4cccc5cccc(c45)C3=O)CC2)cc1	·	-9%	·	-18%[11.4 µM]	19µM*	-24
O=C(NC(=S)N1CCOCC1)c1ccc(F)cc1	?	47%	-11%	-13%	-9%	-5
O=C(c1cc2c(s1)CCCC2)n1cccn1	-1%	254%	147%	113%	-6%	-6
Cc1ccc(OCC(=O)Nc2cc(C(=O)O)cc(C(=O)O)c2)cc1C	-4%	-11%	-13%	8.9µM*	3µM*	-55*
Cc1ccc(-n2c(C)cc(-c3csc(N)n3)c2C)cc1	3%	?	56µM*	40µM*	-7%	?
N#Cc1nc(-c2ccccc2Cl)oc1N1CCCCC1	-4%	?	22µM*	?	-8%	15
CCOC(=O)c1ccc(Cn2c(-c3ccccc3)nnc2-c2ccccc2)o1	2%	8%	13%	-25%[57.1 µM]	24µM*	-2
CC(C)(C)C1CCC2(CC1)NC(=S)N(c1ccccc1)N2 (centres undefined)	-11%	46%	-33%	-9%	1%	3
Cc1ccc(NC(=O)CC2OC(=O)c3ccccc32)cc1S(=O)(=O)N1CCOCC1 (centres undefined)	-11%	31%	12%	-9%	-13%	7
Cc1cccc(C)c1Nc1nnc(SCC(=O)Nc2ncc(C(F)(F)F)cc2Cl)s1	-11%	-17%	-7%	25µM*	?	-2
Clc1ccc2c(N/N=C/c3cccnc3)ccnc2c1	-4%	4%	-3%	-20%	-11%	-2
CCOc1ccc(Nc2ccc([N+](=O)[O-])c3nonc23)cc1	-16%	13µM*	14µM*	35µM*	-14%	-11
CC(C)Cn1cc(NC(=O)NCc2cccc(Cl)c2)c2ccccc2c1=O	-8%	28%	0%[57.1 µM]	-18%	·	·
O=C(O)c1ccc(NS(=O)(=O)c2cccc(C(=O)Nc3ccc(Br)cc3)c2)cc1	-10%	39%	7%	-14%	2%	1
COc1cc(NC(=NS(=O)(=O)c2ccccc2)c2ccccc2)ncn1	·	17%	·	-18%	-3%	1
